BRCA1 expr up: activators of BRCA1 expression; Potency, µM (series often up to 46.1 µM), for the others: at the top dose activation, actives largely listed as activators; MCF7-BRCA1-FFLuc reporter, luminescence, 48 h; response scale: scaled: vehicle 0%, 10 µM genistein 100%; AID 624202; 380,000 compounds, 1.1% hits; further: potency means the concentration at half of the fitted maximal effect; nearly all actives have a fitted effect of over 80% in size
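Activators of BRCA1 expression were detected as increased firefly luciferase luminescence in engineered MCF7 cells after 48 h compound incubation. Signals were scaled to genistein 10 microM as full activation.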
p53 reactivator: re-activators of mutant p53 | 320,000 compounds, 0.063% hits | Potency, µM (titrated, usually from 92.2 µM), for inactives: at the highest dose activity change, positive = activation, most hits filed as activators | H1299 p53-A138V BP100-luciferase reporter, luminescence, 24 h; further: potency means the concentration at half of the fitted maximal effect; % of control where 0% means no effect; nearly all actives have a fitted effect of over 45% in size
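H1299 (p53-null), stable ts p53-A138V + BP100-Luc; 1000 cells/well, Opti-MEM/10% FBS; cpd 4 pt, 1:5; 24 h, 37 deg C, 5% CO2; detection reagent 10 min RT; luminescence.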
PTHR1 ag: activates the human parathyroid hormone receptor PTHR1; HEK293 GP2 PTHR1 cells, GloSensor cAMP luminescence, 1 h; Potency, µM (top dose mostly 115 µM), for inactives: at the highest dose activation, most hits filed as activators; 410,000 compounds, 0.075% hits; Q03431; further: potency means the concentration at half of the fitted maximal effect; nearly all actives have a fitted effect of over 55% in size
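HEK-293-derived GP2 cells expressing PTHR1 and a GloSensor cAMP reporter, 3,000/well, plated overnight, given luciferin plus IBMX (each 0.5 mM as added) for 1 h at 37 °C, then compound for 1 h at 37 °C. Luminescence was read after 15 min at room temperature.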
LDHA block: LDHA (human) enzyme inhibition; P00338; purified LDHA, NADH/diaphorase-resazurin fluorescence; stronger effect = lower value; activity change, % (values are at about 110 or 230 µM); 480,000 compounds, 0.15% hits; in the data active means activity change below about -30%; inconclusive means mostly about -25% to -30%;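 further: plate controls were DMSO wells for no effect and wells without enzyme for full effect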
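LDH5 2 nM; NADH 0.06 mM, pyruvate 0.2 mM; 200 mM Tris pH 7.4, EDTA, Tween-20; 5 min RT. Detection: diaphorase 0.133 mg/mL + resazurin 37 µM, fluorescence ex540/em590 at 0 and 20 min; normalized to enzyme-free and DMSO wells.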
RGS4 inhibitor: human RGS4 inhibition; Potency, µM (top dose mostly 114 µM), for the others: at the highest dose activity change, negative = inhibition, most hits filed as inhibitors; Transcreener GDP fluorescence polarization, RGS4-accelerated GTP hydrolysis; 390,000 compounds, 0.039% hits; further: potency means the concentration at half of the fitted maximal effect; on the % scale 0 is the no-effect control and ±100 the full control effect; nearly all actives have a fitted effect of over 75% in size
Target sequence (P49798 whole entry, looked up): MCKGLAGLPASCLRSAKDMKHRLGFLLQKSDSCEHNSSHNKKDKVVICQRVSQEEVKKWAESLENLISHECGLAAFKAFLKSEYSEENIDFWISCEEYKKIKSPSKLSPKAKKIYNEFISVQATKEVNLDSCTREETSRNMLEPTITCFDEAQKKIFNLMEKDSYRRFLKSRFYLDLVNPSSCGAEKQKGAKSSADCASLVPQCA
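MLSMR compounds (23 nl, pin-transferred) preincubated 10 min at room temperature with a 500nM (2x) first reagent, then RGS4 at 900nM (2x) plus Transcreener GDP mix added; fluorescence polarization (620/688 nm) read before and after 90 min at 30 °C.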
Starred values were filed as active, the others as inactive; i = inactive; ? = inconclusive; nt = no result given; ! = a repeat was not active; [ ] = dose if it differs, or a comment. A selection: hits, their analogues and other compounds. The true share with any hit is near 1.1%. Unless noted, the call rests on the fitted dose curve; in most records, active means well fitted curve in the direction sought with a large enough effect; inconclusive means small, poorly fitted or top-dose-only effect, or another doubt; inactive means no such curve, though single readings can be large; an effect the other way counts as inactive or inconclusive.

SMILES	BRCA1 expr up	p53 reactivator	PTHR1 ag	LDHA block	RGS4 inhibitor
COc1cc(/C=N/Nc2ccccn2)ccc1OCC(C)C	38.0%	1.8%	i	-4.3	9.2%
O=C(CCN1CCN(CCO)CC1)Nc1ccc(OCc2ccccc2)cc1	12.3%	nt	i	-1.2	0.9%
Cc1cc(C(=O)CSc2nnnn2C)c(C)n1-c1ccc2c(c1)OCCO2	7.94µM*	?	i	2.8	-30.8%
S=C(NCc1ccccc1)NC1CCCC1	nt	nt	nt	-0.2	nt
O=C(c1ccco1)N1CCN(Cc2cccc(F)c2)CC1	32.5%	6.1%	i	-32.1*	9.0%
O=C1COc2ccc(OCc3ccc(F)cc3)cc21	2.82µM*	28.3%	-18.7%	-7.0	-17.0%
CCOc1ccc(/C=N/Nc2ccccn2)cc1OC	11.2µM*	-0.4%	-12.5%	-2.4	?
COc1cccc2sc(Nc3nc(-c4ccccn4)cs3)nc12	nt	25.1µM*	nt	nt	nt
O=C1NC(=O)C(c2ccccc2[N+](=O)[O-])=C1Nc1ccc(O)c(Cl)c1	-0.8%	nt	i	-1.0	11.9µM*!
N#Cc1nc(-c2ccc(Cl)cc2)oc1NCCc1ccccn1	3.55µM*	?	i	-9.9	6.0%
Cc1cccc(C(=O)N(Cc2ccco2)c2ccccn2)c1	nt	nt	nt	2.5	nt
COc1ccc(NC(=O)c2cc3cc(Br)ccc3[nH]2)cc1	nt	nt	nt	3.6	nt
c1ccc(CCSc2ncnc3nc[nH]c23)cc1	3.16µM*	?	i	-2.7	5.7%
Cc1ccc(C(O)CNC(=O)c2ccc3c(c2)NC(=O)CS3)cc1 (configuration not stated)	nt	nt	nt	6.7	nt
Cn1c(N2CCC(Cc3ccccc3)CC2)nc2c1c(=O)n(Cc1ccc(Cl)cc1)c(=O)n2C	nt	nt	nt	6.6	nt
O=C(COc1ccc(Br)cc1Cl)NC(=O)NC1CCCC1	?	?	-39.4%	-0.2	4.3%
O=C(CCc1ccccc1)NC1(C(F)(F)F)C(=O)Nc2c1c(=O)[nH]c(=O)n2Cc1ccccc1 (configuration not stated)	nt	nt	nt	-35.0*	nt
c1ccn2c(SCc3cn4ccsc4n3)nnc2c1	5.01µM*	0.8%	-1.3%	-0.7	-37.9%
O=C(Nc1cccc(-c2cnc3ccccc3n2)c1)c1ccccc1	18.0%	4.7%	i	-9.2	24.9%
CN1CCN(CCC(=O)Nc2ccc(OCc3ccccc3)cc2)CC1	11.2µM*	16.3%	-8.2%	-2.1	12.2%
COc1cc(C(=S)N2CCCC2)ccc1OCc1ccc(C)cc1	11.2µM*	nt	-9.1%	-4.9	-24.2%
Cc1ccccc1CSc1nnc(C2CCN(C(=O)OC(C)(C)C)CC2)o1	nt	nt	nt	3.8	nt
O=C(CCc1c[nH]c2ccccc12)NCc1ccncc1	-4.4%	1.5%	-3.9%	-32.3*!	-5.8%
O=C(Oc1ccc(C(=S)N2CCCCC2)cc1)c1ccccc1F	16.1%	-4.3%	i	1.7	-7.0%
COc1cccc(NC(=O)NC2CCCCCCC2)c1	10µM*	27.6%	i	-3.8	25.8%
SMILES	BRCA1 expr up	p53 reactivator	PTHR1 ag	LDHA block	RGS4 inhibitor
Clc1ccccc1CSc1cc2c(nn1)-c1ccccc1CC2	3.98µM*	?	-8.9%	-6.9	-7.4%[11.4 µM]
c1ccc2c(C3CCO3)cccc2c1 (configuration not stated)	10.0%	10.6%	-9.4%	-0.7	-8.7%
CCn1nc(C(=O)Nc2nc(-c3ccc(NC(C)=O)cc3)cs2)c2ccccc2c1=O	nt	nt	nt	-30.9*	nt
Cc1cccc(Nc2nc(N)c(C(=O)c3ccccc3Cl)s2)c1	nt	nt	nt	3.6	nt
N#CCCN1CCN(c2ccc(NS(=O)(=O)c3ccc(F)cc3Cl)c(C(=O)O)c2)CC1	nt	nt	nt	-1.8	nt
CN1C(=CC=C2C=C(I)C(=O)C(I)=C2)C(C)(C)c2ccccc21	-19.0%	-4.2%	-31.2%	-3.7	13.2%
COc1ccc2cc(C[C@@H]3CC[C@@H](CO)O3)ccc2c1	2.82µM*	?	-24.9%	0.8	8.3%
Cc1ccc(-c2noc(CN3CCCCC3)n2)cc1	2.51µM*	?	-11.9%[57.5 µM]	-15.6	17.9%
O=C(Nc1nnc(-c2ccc(Cl)cc2)o1)C1CCN(S(=O)(=O)c2ccc3ccccc3c2)CC1	nt	nt	nt	3.8	nt

Source: PubChem BioAssay
